FLuc modulator: firefly luciferase modulation, counter-screen for miR-21 project; Potency, µM (highest dose often 57.5 µM), inactives show top-dose activity change, negative = inhibition, most hits filed as inhibitors; purified FLuc, Km substrates, luminescence inhibition; actives 6.9% (n = 360,000); P08659; AID 588342;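 note: plate controls were vehicle for no effect and reference inhibitor for full effect; nearly all actives have a fitted effect of over 55% in size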
Target sequence (P08659 whole entry, looked up): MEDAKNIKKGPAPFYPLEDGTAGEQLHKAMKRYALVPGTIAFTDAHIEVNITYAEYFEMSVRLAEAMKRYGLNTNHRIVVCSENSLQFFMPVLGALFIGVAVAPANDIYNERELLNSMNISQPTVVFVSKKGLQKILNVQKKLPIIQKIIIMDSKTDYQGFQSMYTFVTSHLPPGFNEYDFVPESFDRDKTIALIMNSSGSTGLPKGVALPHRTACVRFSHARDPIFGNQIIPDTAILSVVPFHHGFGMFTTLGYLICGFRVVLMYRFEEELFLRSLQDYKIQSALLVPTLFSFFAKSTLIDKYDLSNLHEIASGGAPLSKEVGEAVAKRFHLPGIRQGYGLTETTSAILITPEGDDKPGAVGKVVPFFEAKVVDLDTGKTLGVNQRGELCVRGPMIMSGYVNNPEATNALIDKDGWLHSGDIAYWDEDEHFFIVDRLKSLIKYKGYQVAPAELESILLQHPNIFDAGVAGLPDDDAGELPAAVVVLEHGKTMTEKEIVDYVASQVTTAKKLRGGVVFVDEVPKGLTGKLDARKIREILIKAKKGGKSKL
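Purified P. pyralis luciferase (10nM final) with 10uM D-luciferin and 10uM ATP (Km levels) in 50mM Tris acetate pH 7.5, 10mM Mg acetate, 0.01% Tween-20, 0.05% BSA; qHTS 6-point titration, ~60 µM downward; luminescence read.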
NPC1 promoter act: activates the NPC1 promoter | Huh7 NPC1 promoter luciferase reporter, 24 h | Potency, µM (titrated, usually from 9.22 µM), inactives show top-dose activation, most hits filed as activators | actives 2.4% (n = 320,000) | AID 485313; note: % of control where 0% means no effect; nearly all actives have a fitted effect of over 60% in size
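Quantitative HTS used a cell-based reporter: Huh7 cells stably bearing the NPC1 promoter upstream of luciferase were treated with compounds for 24 h, and promoter activation was read as luminescence.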
SMN2 splice enh: increases expression of the SMN2 splice variant. Potency, µM (series often up to 46.1 µM), inactives show at the top dose activity change, positive = activation, most hits filed as activators. AID 1458. actives 2.8% (n = 210,000). HEK293 SMN2-luciferase splicing reporter, luminescence, 30-36 h; note: % of control where 0% means no effect; nearly all actives have a fitted effect of over 55% in size
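HEK293 cells carry an SMN2 […]–luciferase reporter in which exon 7 inclusion puts luciferase in frame. Cells were plated 10-12 h before compound addition, then incubated 30-36 h at 37C. ONE-Glo luminescence was read; sodium butyrate at 4.5 mM final served as control.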
ELG1 genotoxic: induces genotoxicity in HEK293T cells with luciferase-tagged ELG1; HEK293T ELG1-luciferase reporter, luminescence, 16 h; Potency, µM (doses to about 46 µM), for the others: at the top dose activity change, positive = activation, hits mostly activators; actives 1.3% (n = 330,000); note: % of control where 0% means no effect; nearly all actives have a fitted effect of over 60% in size
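DMSO vehicle served as control against compound-treated ELG1-luciferase HEK293T cells; exposure lasted 16 hr at 37 °C and 5% CO2, followed by ONE-Glo luminescence detection after 30 min.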
Rab9 promoter act: Rab9 promoter activation; Huh7 Rab9 promoter-luciferase reporter, luminescence, 24 h; Potency, µM (top dose mostly 9.22 µM), without a hit: at the highest dose activation, negative = inhibition, most hits filed as activators; actives 2.8% (n = 320,000); AID 485297; note: % of control where 0% means no effect; nearly all actives have a fitted effect of over 60% in size
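Huh7 cells stably carrying Rab9 promoter–luciferase reporter, plated 1500 cells/well, compound added after 2 h and incubated 24 h at 37 °C; luciferase luminescence then read after 10 min with detection reagent.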
Starred values were filed as active, the others as inactive; ? = inconclusive; nt = no result shown. In the library only some 7.4% were active in any assay of this set; here they are far more common. Calls come from the whole dose curve; as a rule, active = well fitted curve in the direction sought with a large enough effect; inconclusive = small, poorly fitted or top-dose-only effect, or another doubt; inactive = no such curve, though single readings can be large; an effect the other way counts as inactive or inconclusive. Potency is the fitted concentration of half-maximal effect.

SMILES | FLuc modulator | NPC1 promoter act | SMN2 splice enh | ELG1 genotoxic | Rab9 promoter act
Cc1nc(N)sc1-c1csc(N(C)c2ccc(O)cc2)n1 | 4.8µM* | ? | ? | ? | ?
O=C(Nc1cccnc1)c1cc(-c2ccc(Cl)cc2)on1 | 1.5µM* | -2% | 18% | 9% | 2%
Cc1ccc(OCC(=O)N2CCCCC2C)c([N+](=O)[O-])n1 (stereo not drawn) | nt | nt | nt | 0% | nt
Cc1ccc(N/N=C2\CC(=O)c3ccccc32)cc1Cl | 9.5µM* | 2% | nt | ? | 16%
CCc1ccc(/C=C2/Sc3ccccc3N(CC(=O)NCC3CCCO3)C2=O)cc1 (stereo not drawn) | 19µM* | 3% | nt | -7% | 2%
CCCCOC(=O)c1ccc(OC(=O)c2cccnc2)cc1 | ? | 1% | 4% | 9% | -1%
CC(=O)Nc1ccc(NC(=O)CCc2c(C)noc2C)cc1 | 4% | -2% | nt | 6% | 0%
COc1cc2c(cc1NC(=O)Cc1ccc(C)cc1)oc1ccccc12 | 15µM* | 21% | 8.9µM* | 12% | ?
Cc1cc(C)nc(SC/C=C/c2ccccc2)n1 | ? | 11% | nt | 11% | 12%
C#CCn1cc(C=C2C(=O)c3ccccc3C2=O)c2ccccc21 | 2.4µM* | 18% | 22% | 17% | 3%
C/C(=N\Nc1nc(C)cc(-c2ccccc2)n1)c1ccc(C)o1 | ? | -6% | -40% | -7% | -15%
COC(=O)c1ccc(OC(=O)c2ccccn2)cc1 | 11µM* | 1% | 28% | -5% | -6%
Cc1ccc(/C=N/NC(=O)COc2ccc(Cl)c(C)c2)o1 | -4% | 0% | nt | 1% | 15%
Cc1ccccc1-c1noc(-c2ccc(O)cc2)n1 | 4.8µM* | ? | ? | ? | 29%
COc1ccc(-c2coc3cc(OC)cc(OC)c3c2=O)cc1 | 15µM* | ? | 7% | ? | ?
O=C(COc1ccc(F)cc1Cl)Nc1ccc(S(=O)(=O)Nc2nccs2)cc1 | ? | 2% | nt | ? | -5%
O=C(CNC(=O)c1ccccc1)OCc1nc2ccccc2s1 | 9.5µM* | 8% | nt | ? | 7%
Cc1cccc(C2c3[nH]c4ccccc4c3CCN2Cc2cccn2-c2ncccn2)c1 (stereo not drawn) | -19% | 1% | 20µM* | -6% | ?
CC1(C)CCC2(C(=O)O)CC[C@]3(C)C(=CCC4[C@]5(C)CCC(O)C(C)(C)C5C(O)C[C@]43C)C2C1 (stereo partly drawn) | nt | nt | 8% | nt | nt
CS(=O)(=O)C1=NSC2=NC(=O)/C(=C\c3cccn3-c3ccccc3Cl)C(=N)N21 | 27µM* | 0% | -2% | 2% | 16%
O=C(CN1C(=O)c2ccccc2S1(=O)=O)c1ccccc1Cl | 3µM* | -18% | nt | -17% | ?
CCCCCn1cnc2c(sc3nc4c(cc32)CSC(C)(C)C4)c1=O | 3.8µM* | 3.5µM* | 19% | ? | 3.2µM*
Cc1ccc(-n2nc3c(N4CCCC(C(=O)NCCc5ccccc5)C4)nnc(C)c3c2C)cc1 (stereo not drawn) | 1% | nt | nt | nt | nt
COC(=O)c1c(-c2ccccc2)c[nH]c1C | 27µM* | 3% | nt | 11% | -1%
Cc1cc(C(=O)O/N=C(\N)c2ccc(C(C)(C)C)cc2)no1 | 6µM* | 3.5µM* | nt | 10% | 1.8µM*
SMILES | FLuc modulator | NPC1 promoter act | SMN2 splice enh | ELG1 genotoxic | Rab9 promoter act
COc1ccc(-n2c(=O)c3c(C)c(C)sc3n(CC(=O)NCc3ccc(C)cc3)c2=O)c(OC)c1 | -17% | nt | 3% | nt | nt
O=C(Nc1nc2ccccc2s1)c1cnccn1 | 2.1µM* | 1.1µM* | 6.3µM* | 0.46µM* | 0.32µM*
O=C(CSCc1ccccc1)N/N=C/c1ccccc1OCc1ccccc1 | -15% | 4% | nt | -6% | 13%
Cc1ccc(OCCCCn2cnc3ccccc32)cc1 | ? | 0% | -70% | 20% | 0%
O=C(c1ccco1)N1CCC2(CCCN(c3ccccn3)C2)CC1 | nt | nt | -12% | nt | nt
COc1cc(OC)cc(-c2cc3nc(C)c(CCC(=O)NC(C)CCc4ccco4)c(C)n3n2)c1 (stereo not drawn) | 1% | -4% | -16% | -23% | 7%
COc1ccc(-c2noc(-c3cccs3)n2)cc1OC | 2.4µM* | 1.3µM* | nt | ? | 1.6µM*
CC(=O)N1N=C(c2ccc(Cl)cc2)OC1c1ccc(C(C)C)cc1 (stereo not drawn) | 12µM* | 24% | 19% | ? | 29%
COc1ccc(S(=O)(=O)N(CC(=O)N(C)Cc2ccccc2)c2ccc(Cl)cc2)cc1 | -2% | nt | 4% | nt | nt
CCc1nc2c(sc3nc4c(cc32)COC(C)(C)C4)c(=O)n1CCN(CC)CC | 2% | -4% | -13% | 4% | -8%
COc1ccc(/C=N/NC(=O)CC(=O)N/N=C/c2ccc(OC)cc2)cc1 | 4% | -3% | ? | 7% | 2%
COc1ccc(-n2ncc3c(NCc4cccs4)ncnc32)cc1 | 9.5µM* | 2.5µM* | ? | ? | 1.1µM*
CCOC(=O)CSc1nc2cc(OCC)ccc2cc1C#N | 4.3µM* | ? | 22µM* | 8.2µM* | 2.8µM*
CN1CCSc2ccc(C(=O)NCc3ccccc3)cc21 | ? | -4% | -4% | 9% | 15%
Cc1oc2ncn(C)c(=O)c2c1C(=O)NC(C)c1ccccc1 (stereo not drawn) | -5% | nt | nt | nt | nt
CCN(C(=O)c1cc2c(=O)n3ccccc3nc2n1C)C1CCCCC1 | -15% | 27% | nt | 16% | 19%
CCOc1ccc(CCNC(=O)c2ccc(CS(=O)Cc3ccc(Cl)cc3)o2)cc1 (stereo not drawn) | ? | 4% | nt | -6% | 1%
CCN1C(C(=O)c2ccccc2)=C(OC(=O)c2ccccc2OC)c2ccccc2S1(=O)=O | -3% | nt | -30% | nt | nt
CC(C)CN1C(=O)c2ccc(C(=O)Nc3ccc(O)cc3C(=O)O)cc2C1=O | 6µM* | -3% | nt | -2% | 12%
COC(=O)C1=C(CSc2nnnn2C)NC(=O)NC1c1cc(C)ccc1C (stereo not drawn) | 3% | -4% | 25µM* | -1% | 0%
Cc1ccc(-c2cc(C(=O)NN=C3CCCC3)c3ccccc3n2)cc1 | 4.3µM* | 0% | -12% | 3% | -4%
CCCCN(CC)CCCNC(=O)c1cn(-c2ccc(OC)cc2)c(=O)c2ccccc12 | 0% | -5% | nt | 0% | -8%
COc1ccccc1C(=O)Nc1ccc2c3c(cccc13)CC2 | 5.4µM* | ? | nt | 12% | ?
NNC(=O)/C=C/c1ccc(Cl)cc1Cl | ? | 2% | 5% | -2% | 18%
Cc1ccc(S(=O)(=O)N/N=C/c2cccn2-c2ccc(Cl)cc2)cc1 | 0.54µM* | ? | -20% | 11% | ?
CCOc1ccc(CCNCc2c(C(=O)O)c(C)n(Cc3ccccc3F)c2C)cc1 | -9% | nt | 3% | nt | nt
Cc1ccc(-c2cc(C(=O)Nc3ccc(S(=O)(=O)Nc4ncccn4)cc3)c3ccccc3n2)cc1 | 6.7µM* | -1% | 17% | 10% | -6%

Bioassay records deposited in PubChem BioAssay by National Center for Advancing Translational Sciences (NCATS).
